# p53ts 39C tox – kills p53ts cells at the nonpermissive temperature | 130,000 compounds, 1.5% hits | H1299-p53A138V viability at 39C, ATP luminescence, 24 h | Potency, µM (series often up to 46.1 µM), without a hit: at the top dose activity change, negative = cell killing, hits mostly cytotoxic; also: % is scaled to controls: 0 for no effect and ±100 for the full control effect; nearly all actives have a fitted effect of over 55% in size
# Imprint erasure – induces erasure of genomic imprints in mouse ES cells; 110,000 compounds, 0.02% hits; Potency, µM (titrated, usually from 60.7 µM), for the others: at the highest dose activity change, positive = activation, usual class: activators; mouse ES Peg3-LacZ reporter, beta-gal luminescence, 40 h; AID 1948
#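 Each well holds 300 Peg3LacZ-Neo (maternal) female ES cells incubated 40 h at 37C, 5% CO2. LacZ is measured by BetaGlo luminescence, with AC50 and maximum efficacy derived from dose-response curves.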
# p53ts 32C tox – cytotoxicity in p53ts cells at permissive temperature; H1299-p53A138V at 32C, ATP luminescence viability, 24 h; Potency, µM (top dose mostly 46.1 µM), inactives show top-dose activity change, negative = cytotoxicity, hits mostly cytotoxic; 130,000 compounds, 0.93% hits; AID 924;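 also: 0% = DMSO and -100% = full killing by reference compound; nearly all actives have a fitted effect of over 55% in size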
#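 Cells: H1299 p53ts (A138V), 600/well, pre-incubated 16–30 h at 37C. Cpd up to 46 uM, 24 h, 32C. Readout: ATPlite luminescence, 20 min RT. Normalization: DMSO vs tamoxifen 100 uM. AC50 by Hill equation.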
# IkB sig inh – IkB pathway inhibition in ABC-DLBCL cells | 110,000 compounds, 0.04% hits | Potency, µM (series often up to 57.1 µM), for inactives: at the top dose IkBa stabilization activation | ABC-DLBCL IkBa-CBG/CBR dual luciferase ratio, 4 h; response scale: scaled: untreated 0%, proteasome inhibitor 100%; active = well fitted curve in the direction sought with a large enough effect in the signal ratio, not every such curve was filed as active; inconclusive = small, poorly fitted or top-dose-only effect, or a change in a side signal; the % refers to the signal ratio;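 also: the direction sought is a rising ratio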
#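 Curves were fitted separately to fusion (green), unfused (red) and ratio luminescence, then classed by r2, magnitude and activity. Cells: OCI-Ly3, 4 h compound plus doxycycline at 37C; 10 uM MG-132 defined full response.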
# Active calls of the source: *; ? = inconclusive; . = not tested or not shown; [ ] = remark or other dose. This is a sample that favours compounds with a hit; in the whole collection about 1.6% have one here. Unless noted, calls follow the shape of the dose curve; as a rule, active = well fitted curve in the direction sought with a large enough effect; inconclusive = small, poorly fitted or top-dose-only effect, or another doubt; inactive = no such curve, though single readings can be large; an effect the other way counts as inactive or inconclusive. Potency is read from the fitted curve at half-maximal effect.
SMILES,p53ts 39C tox,Imprint erasure,p53ts 32C tox,IkB sig inh
CCOc1ccc(CCNC(=O)CCCc2nnc3n(CC)c(=O)c4sccc4n23)cc1,-13%,-13%[10.9 µM],-2%,0%
Cc1ccc(Cl)cc1N1CCN(S(=O)(=O)c2ccc3oc(=O)c4ncn(C)c4c3c2)CC1,10%,-8%[10.9 µM],4%,0%
CC1CC(C)(C)Nc2ccc(OC(=O)c3ccco3)cc21 (stereo not drawn),10µM*,-54%,16µM*,?
Cc1cccc(NC(=O)CSc2n[nH]c(-c3ccncc3)n2)c1,19%,-12%,18%,-1%
CCOC(=O)c1c(C)oc2ncnc(N3CCN(c4ccccc4OC)CC3)c12,16%,-9%[10.9 µM],-9%,?
O=C(COc1ccc(Br)cc1Cl)Nc1ncn[nH]1,?,-19%[10.9 µM],2.5µM*,-2%
O=C(NCCN1CCOCC1)c1cc2ccccc2o1,-2%,.,-2%,-3%
Cc1cc2cc3c(cc2nc1SCC(=O)N1c2ccccc2CC1C)OCO3 (stereo not drawn),7%,.,1%,.
O=C(O)C1CCCCC1C(=O)OCCCCOC(=O)C1CCCCC1C(=O)O (stereo not drawn),3%,4%,-5%,-1%
CCCCN(CC)CCCNC(=O)C1CCN(c2nc3ccc(CC)cc3s2)CC1,20µM*,10%[10.9 µM],13µM*,3%
COc1cc(C(=O)NC(c2ccccc2Cl)c2cc(Cl)c3cccnc3c2O)cc(OC)c1OC (stereo not drawn),?,-34%[10.9 µM],?,4%
O=C(COc1ccccc1C(=O)c1cnn(-c2ccccc2)c1)Nc1ccccc1,?,.,11µM*,.
CCC(=O)Nc1ccc2c(c1)nc1n2CCSC1,8%,-6%,-11%,-1%
C[C@@]12C[C@H](O)[C@@H]3[C@H](CCC4=CC(=O)CC[C@]43C)[C@H]1CC[C@@H]2c1csc(N)n1,-1%[9.22 µM],.,1%[9.22 µM],2%[11.4 µM]
CN(C)c1ccc(Nc2nc(-c3cccnc3)cs2)cc1,3.2µM*,-87%,3.2µM*,2%
Cc1ccc(C2=CC(c3ccccc3F)n3c(nc4ccccc43)N2)cc1C (stereo not drawn),13µM*,-15%[10.9 µM],?,?
Cc1oc(-c2ccc(Cl)cc2)nc1CSc1nc2ncccc2[nH]1,.,.,9%,.
O=C(NCCC1=CCCCC1)c1ccc2c(c1)N(Cc1ccccc1F)C(=O)c1ccccc1S2=O (stereo not drawn),-27%,-4%[10.9 µM],22%,2%
[N-]=[N+]=Nc1nc2c(N)ncnc2n1C1OC(CO)C(O)C1O (stereo not drawn),2.5µM*,-7%,2µM*,.
COc1ccc(-c2nc3ccccc3s2)cc1NC(=O)COc1cccc(C)c1,10µM*,-9%[10.9 µM],-22%,-3%
COc1cccc(NC(=O)CSc2nnc(-c3cccc(OC)c3)o2)c1,10µM*,-42%[10.9 µM],13µM*,?
Oc1ccc(CN2CCN(Cc3ccccc3)CC2)c2cccnc12,-23%,-44%,?,1%
Cn1c(=O)c2c(nc(/C=C\c3cccc(Cl)c3)n2C)n(C)c1=O,14%,.,13%,-5%
Cc1ccc(C(=O)Nc2sc3c(c2C(=O)O)CCCCC3)o1,6.3µM*,-93%,7.9µM*,?
CN1[C@@H]2CC[C@@H]1CC(OC(=O)[C@H](CO)c1ccccc1)C2 (stereo partly drawn),.,9%,.,.
COc1ccc(-c2nnc(Nc3nc4c(OC)cccc4s3)o2)c(OC)c1,10µM*,-31%,?,?
Oc1c(CN2CCN(c3ccccn3)CC2)cc(Cl)c2cccnc12,-24%,-25%,3%,?
Cc1ccccc1NC(=O)C(=O)NCC1(c2ccccc2)CCCC1,?,-13%[10.9 µM],-1%,?
COC(=O)c1ccc(Nc2nc(-c3ccc(C)cc3)nc3ccccc23)cc1,13µM*,-23%[10.9 µM],?,?
